# Only some compounds are listed: those with a hit (about 10% of all), similar ones and a draw of the others.
# HEK cytotox: kills HEK 293 cells; HEK 293 viability, ATP luminescence (CellTiter-Glo), 48-72 h; Potency, µM (highest dose often 115 µM), for inactives: top-dose activity change, negative = cytotoxicity, actives largely listed as inhibitors; hit rate 6.6% among 94,000; AID 1345083; note: % is set by controls: 0 for no effect and ±100 for the full control effect; nearly all actives have a fitted effect of over 60% in size
#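 CellTiter-Glo luminescence (cellular ATP) was read after 48 or 72 hr of compound exposure at 37 degree Celsius. Cells were HEK 293 plated at 250 cells/well.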
# FLuc inh-1: blocks purified firefly luciferase enzyme activity; hit rate 2.5% among 76,000; purified P. pyralis luciferase, luminescence, biochemical; Potency, µM (doses to about 115 µM), most hits filed as inhibitors; AID 1347043; note: % is set by controls: 0 for no effect and ±100 for the full control effect; nearly all actives have a fitted effect of over 65% in size
#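 Luminescence read by CCD imager after adding enzyme (10nM final) to wells holding compound, titrated in qHTS. Substrates 10uM each D-luciferin and ATP; buffer 50mM Tris acetate pH 7.5, 10mM Mg acetate, Tween-20, BSA.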
# NPR1 antag: blocks ANP-stimulated signaling of human Npr1 receptor. P16066. HEK293 hNpr1 GloSensor cGMP, ANP-stimulated luminescence. Potency, µM (titrated, usually from 46.3 µM), without a hit: at the top dose activity change, negative = inhibition, most hits filed as inhibitors. hit rate 1.6% among 76,000; calls by dose curve; note: % is set by controls: 0 for no effect and ±100 for the full control effect; nearly all actives have a fitted effect of over 60% in size
# Target sequence (P16066 whole entry, looked up): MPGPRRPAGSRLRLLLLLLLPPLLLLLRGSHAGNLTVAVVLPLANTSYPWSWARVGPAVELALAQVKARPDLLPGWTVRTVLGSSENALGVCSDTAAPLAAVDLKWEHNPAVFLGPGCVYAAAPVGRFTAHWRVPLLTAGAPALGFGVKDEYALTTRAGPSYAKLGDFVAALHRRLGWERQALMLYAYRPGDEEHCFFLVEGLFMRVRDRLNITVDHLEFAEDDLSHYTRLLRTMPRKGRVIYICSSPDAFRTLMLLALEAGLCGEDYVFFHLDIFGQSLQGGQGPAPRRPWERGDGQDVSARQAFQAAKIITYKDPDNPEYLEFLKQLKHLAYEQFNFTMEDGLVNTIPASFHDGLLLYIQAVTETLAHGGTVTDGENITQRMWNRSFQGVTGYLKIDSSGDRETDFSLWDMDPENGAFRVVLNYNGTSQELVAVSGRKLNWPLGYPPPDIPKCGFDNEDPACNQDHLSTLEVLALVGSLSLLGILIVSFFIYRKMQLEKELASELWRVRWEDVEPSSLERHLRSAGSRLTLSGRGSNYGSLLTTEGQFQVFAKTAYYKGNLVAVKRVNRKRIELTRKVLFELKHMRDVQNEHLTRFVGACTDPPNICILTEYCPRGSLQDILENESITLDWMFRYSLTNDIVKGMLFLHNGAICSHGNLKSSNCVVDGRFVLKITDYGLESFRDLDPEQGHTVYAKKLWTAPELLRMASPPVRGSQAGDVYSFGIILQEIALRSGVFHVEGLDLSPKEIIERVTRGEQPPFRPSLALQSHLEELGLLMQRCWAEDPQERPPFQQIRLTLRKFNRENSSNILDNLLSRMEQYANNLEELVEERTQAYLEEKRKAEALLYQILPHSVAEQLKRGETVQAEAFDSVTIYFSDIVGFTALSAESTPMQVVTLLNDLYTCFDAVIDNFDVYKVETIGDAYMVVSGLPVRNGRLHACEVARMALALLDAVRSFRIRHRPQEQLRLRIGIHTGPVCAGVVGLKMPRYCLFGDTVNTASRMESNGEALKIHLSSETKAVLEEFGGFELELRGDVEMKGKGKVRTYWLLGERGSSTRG
#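 Compound pre-incubated 30 min at room temperature on GloSensor-loaded HEK293 cells stably carrying hNpr1 and the pGS-40F cGMP biosensor. Stimulation uses hNppA at 0.1 nM final; luminescence is taken at baseline and 20 min post-agonist.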
# NIH3T3 tox: kills NIH 3T3 cells | NIH 3T3 viability, CellTiter-Glo ATP luminescence, 48-72 h | Potency, µM (titrated, usually from 96.7 µM), for the others: at the top dose activity change, negative = cytotoxicity, actives largely listed as inhibitors | hit rate 4.3% among 94,000 | AID 1345082; note: % is set by controls: 0 for no effect and ±100 for the full control effect; nearly all actives have a fitted effect of over 55% in size
#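 Cytotoxicity was measured by CellTiter-Glo ATP luminescence after 48 or 72 h compound exposure at 37 °C. Mouse NIH 3T3 fibroblasts were seeded at 400 cells/well and dosed by 23 nL pin transfer.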
# GPT2 inhibitor: GPT2 alanine aminotransferase inhibition. Q8TD30. Recombinant GPT2, coupled pyruvate oxidase/HRP Amplex Red fluorescence. Potency, µM (highest dose often 57.7 µM), inactives show at the highest dose activity change, negative = inhibition, most hits filed as inhibitors. hit rate 0.25% among 100,000; note: % is set by controls: 0 for no effect and ±100 for the full control effect; nearly all actives have a fitted effect of over 60% in size
#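 Recombinant GPT2 (10ng/uL) with 250uM a-KG and 2mM L-alanine, 30 min at room temperature, in HEPES pH 7.5 buffer. Pyruvate detected by pyruvate oxidase/HRP/Amplex Red fluorescence after 30 min in the dark; AOA (50uM) as positive control.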
# FLuc SDR no ATP: stabilizes firefly luciferase without ATP; shares compounds with FLuc inh-1; Purified FLuc-C-HiBiT, Nano-Glo HiBiT luminescence, no ATP; Potency, µM (titrated, usually from 32.7 µM), for inactives: top-dose activation (signal gain), actives largely listed as activators; hit rate 7.8% among 1,300; note: nearly all actives have a fitted effect of over 55% in size
# FLuc SDR ATP: binders stabilizing firefly luciferase, plus ATP; shares compounds with FLuc inh-1; purified FLuc-C-HiBiT + ATP, HiBiT complementation luminescence; Potency, µM (top dose mostly 32.7 µM), without a hit: at the highest dose activation (gain of signal), actives largely listed as activators; hit rate 8.7% among 1,300; AID 1963319;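 note: signal reports ligand binding via conformational change of the enzyme rather than luciferase catalysis; % of control where 0% means no effect; nearly all actives have a fitted effect of over 55% in size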
# FLuc inh-2: inhibitors of firefly luciferase enzymatic activity; Potency, µM (doses to about 32.7 µM), for inactives: top-dose activity change, negative = inhibition, most hits filed as inhibitors; shares compounds with FLuc inh-1; AID 1963320; hit rate 42% among 1,300; purified FLuc-C-HiBiT enzyme, luciferin luminescence; note: % is set by controls: 0 for no effect and ±100 for the full control effect; nearly all actives have a fitted effect of over 70% in size
# * = called active by the depositor; i = inactive; ? = inconclusive; . = no result shown; [ ] = remark or other dose. Unless noted, calls come from the whole dose curve; as a rule, active = well fitted curve in the direction sought with a large enough effect; inconclusive = small, poorly fitted or top-dose-only effect, or another doubt; inactive = no such curve, though single readings can be large; an effect the other way counts as inactive or inconclusive. Potency is the fitted concentration of half-maximal effect.
SMILES,HEK cytotox,FLuc inh-1,NPR1 antag,NIH3T3 tox,GPT2 inhibitor,FLuc SDR no ATP,FLuc SDR ATP,FLuc inh-2
CCN1CCN(CCNC(=O)c2cccc3c2CCN3C(=O)Nc2ccc(C)cc2)CC1,?,2µM*,?,?,-1%,?,1.6µM*,1.1µM*
COc1cccc(-n2cc(CN(C)c3ncncn3)cn2)c1,-17%,13µM*,1%,-27%,0%[11.5 µM],17%,11%,-16%
COCC(=O)N1CCC(Oc2nccnc2N(C)C)C1 (configuration not stated),-6%,i,-4%,-22%,3%,.,.,.
CC(C)n1cnnc1CN(C)c1nc(N)nc2nc[nH]c12,-7%,i,2%,1%,-7%,15%,8%,-3%
Cc1ccccc1-c1noc(-c2ccc(NC(C)c3cnn(C)c3)nc2)n1 (configuration not stated),32µM*,0.32µM*,7.9µM*,45µM*,-9%,?,?,0.99µM*
O=C(NCC1CCCCCC1)C1CCCN(Cc2cccc(-c3ccc(F)cc3F)c2)C1 (configuration not stated),?,.,.,?,-3%,.,.,.
CC(C)CCNC(=O)Cn1nc2n(c1=O)CCCCC2,-6%,i,1%,-15%,i,.,.,.
COc1ccc(CN2C(=O)[C@@H]3C[C@@H](CN3Cc3ccccc3Cl)Oc3ccccc32)cc1,40µM*,i,-12%,45µM*,-5%,.,.,.
Cc1ccc(C(=O)COC(=O)c2cc(-c3cccs3)nc3ccccc23)cc1,.,.,.,.,.,12%,11%,?
O=C1CC2(CCN(C(=O)c3ccccc3F)CC2)CN1C/C=C/c1ccccc1,-23%,i,0%,?,4%,.,.,.
OCC1CCN(c2ncnc3c2cnn3-c2ccccc2)CC1,.,.,.,.,.,21%,17%,?
COc1cccc(-c2ccc(CN)cc2)c1,-29%[172 µM],.,.,?,-4%[88.5 µM],.,.,.
CCCN1CCCC2(CCN(c3cc(C)c4cccc(OC)c4n3)C2)C1=O (configuration not stated),?,i,-2%,-17%,-10%[11.5 µM],.,.,.
O=C(NC1CCN(c2cc(-c3ccccc3)[nH]n2)C1)c1cc(F)ccc1Cl (configuration not stated),?,i,-9%,-22%,-25%,.,.,.
CC(C)CCNC(=O)c1ccc2c(c1)nc1n2CCCCC1,.,.,.,.,.,?,?,9.9µM*
COCCCNc1ncnc2c1CN(c1cccc(C)c1)C(=O)CN2C,-3%,.,.,-27%,?,.,.,.
N#Cc1ccc(C(=O)Nc2ccccc2-c2nc3ccccc3s2)c(F)c1,.,.,.,.,.,14%,9%,2%
CCN1C[C@H]2CN(C)c3ccccc3[C@@H]2N(C(=O)c2ccc(C)cc2)CCC1=O,?,.,.,?,i,.,.,.
Cc1ccc(-n2ncc3c(N4CCC(C)CC4)ncnc32)cc1C,.,.,.,.,.,22%,?,5µM*
O=C(c1nc2sccn2c1-c1ccc(F)cc1)N1CCCCC1,-4%[172 µM],.,.,-22%[138 µM],-2%[88.5 µM],.,.,.
Cc1ccc(NC(=O)N2CCC(OC3CCN(S(C)(=O)=O)CC3)CC2)cc1Cl,?,i,?,?,i,.,.,.
O=C(NC1CCCCC1)c1ccc2nc(-c3ccccn3)oc2c1,?,.,.,?,i,.,.,.
Cc1ccc(Cl)cc1-n1nnc(-c2nsc(NC(=O)c3ccccc3Cl)n2)c1C,.,.,.,.,.,11%,9%,-6%
COc1ccc(C(=O)N2CCCN(C)c3ccccc32)c(OC)c1,?,i,-22%,?,?,.,.,.
CCc1cc(=O)n(Cc2cccnc2)c(N2CCOCC2)n1,?,i,4%,?,i,.,.,.
SMILES,HEK cytotox,FLuc inh-1,NPR1 antag,NIH3T3 tox,GPT2 inhibitor,FLuc SDR no ATP,FLuc SDR ATP,FLuc inh-2
C[C@@]12CO[C@@H](Cc3ccccc3)O[C@@H]1CC[C@]1(C)C2CC[C@@H](O)[C@H]1CC(=O)NCc1ccccc1 (some centres not stated),?,i,-4%,?,-3%,.,.,.
O=C(O)c1cccc(-c2noc(-c3cccc(C(F)(F)F)c3)n2)c1,.,.,.,.,.,?,0.039µM*,0.016µM*
COc1ccccc1-c1nc2cc(NC(=O)c3ccccc3Cl)ccc2o1,.,.,.,.,.,16%,13%,?
CC1(C)C(=O)N(CC2CCOCC2)[C@H]2CN(Cc3ccccc3O)C[C@H]2[S+]1(=O)[O-],-20%[172 µM],i,0%[70.6 µM],?,i,.,.,.
Cc1ccc(-c2cn3cc(C(=O)N4CCN(C)CC4)nc3s2)cc1,?,.,.,?,-13%,.,.,.
Cc1cnc(C2CN(C(=O)C(C)Oc3ccccc3)C2)n1Cc1cccnc1 (configuration not stated),i,.,.,-6%,i,.,.,.
CCOC(=O)C1CCCN(c2ncnc3c2cnn3-c2ccc(C)c(Cl)c2)C1 (configuration not stated),.,.,.,.,.,12%,10%,-6%
Nc1cccc(-c2ccc(N3CCCCC3)nn2)c1,35µM*,0.4µM*,4µM*,35µM*,-5%,1.6µM*,1.2µM*,0.56µM*
O=C(NCCc1ccccc1)C1CCN(C(=O)c2ncn3c2COC(c2ccccc2)C3)CC1 (configuration not stated),0%,3.2µM*,0%,i,i,11%,?,2.5µM*
COCCOCc1nc(C2CCN(C(=O)Nc3ccccc3F)C2)no1 (configuration not stated),-2%,.,.,-17%,i,.,.,.
CC(=O)N(C1CC1)C1CCOC2(CCN(C(=O)c3cc(C)n(C)n3)CC2)C1 (configuration not stated),-3%,.,.,-19%,i,.,.,.
OC1CN(Cc2ccc(-c3cnc4c(OCc5ccccc5)nccn34)cc2)C1,?,5µM*,-27%[70.6 µM],89µM*,-1%[88.5 µM],26%[49.3 µM],?,?
CC(C)C(=O)N1CCC(COc2ccc3c(cnn3CC[S+](C)(=O)[O-])c2)CC1,?,?,4%[70.6 µM],?,4%[88.5 µM],.,.,.
Cc1ccc(Cl)cc1-n1ncc2c(N3CCC(C)CC3)ncnc21,.,.,.,.,.,13%,8%,-8%
Cc1ccc(-n2ncc3c(N4CCC(Cc5ccccc5)CC4)ncnc32)cc1C,.,.,.,.,.,13%,9%,-1%
Fc1cc(Nc2ncc(-c3cccnc3)c3c2OCC3)cc(N2CCOCC2)c1,?,?,-3%[70.6 µM],?,i,.,.,.
